# According to PMC7862700, “An all-to-all approach to the identification of sequence-specific readers for epigenetic DNA modifications on cytosine”:
# Columns and labels:
# Assay in all cases: DAPPL (digital affinity profiling via proximity ligation, sequencing); 10 mM Tris-HCl pH 7.5, 50 mM NaCl, 1 mM DTT, 4% glycerol, room temperature, 30 min; GST-TFs on glutathione beads, 16-mer random dsDNA library, 0.1% formaldehyde crosslink after washing; high values mean tight binding
# FLI1 = biological target: T1, FLI1 (Homo sapiens, UniProt Q01543 1-452); conditions: protein: recombinant; tags: N-terminal GST; dsDNA, one strand shown
# T1 sequence: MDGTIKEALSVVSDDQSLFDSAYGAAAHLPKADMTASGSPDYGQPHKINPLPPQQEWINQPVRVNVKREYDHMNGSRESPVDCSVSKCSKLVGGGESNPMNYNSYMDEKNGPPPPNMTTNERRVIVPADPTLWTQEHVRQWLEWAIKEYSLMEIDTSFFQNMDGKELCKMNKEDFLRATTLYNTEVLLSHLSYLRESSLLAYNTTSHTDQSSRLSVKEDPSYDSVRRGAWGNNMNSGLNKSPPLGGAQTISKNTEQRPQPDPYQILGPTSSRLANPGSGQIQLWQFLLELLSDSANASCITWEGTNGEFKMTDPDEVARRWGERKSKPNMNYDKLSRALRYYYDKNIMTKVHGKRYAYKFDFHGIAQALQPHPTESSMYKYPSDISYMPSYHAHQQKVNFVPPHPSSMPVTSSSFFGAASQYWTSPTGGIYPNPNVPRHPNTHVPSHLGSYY
# Summary of the method: (§1)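 Binding signal is given per hexamer as its read frequency for a factor divided by its frequency in the tag-only sample. GST-fused human transcription factors were expressed in yeast, captured on glutathione beads, barcoded with DNA and pooled with that sample, then incubated with 200 nmole of a 16-mer random double-stranded DNA library in Tris/NaCl/DTT/glycerol buffer for 30 min at room temperature. The pools were then washed, crosslinked, proximity-ligated, amplified by PCR and sequenced on an Illumina NextSeq500.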
# ELK1 = biological target: T2, ELK1 (Homo sapiens, UniProt P19419 1-428); conditions: protein: recombinant; tags: N-terminal GST; dsDNA, one strand shown
# T2 sequence: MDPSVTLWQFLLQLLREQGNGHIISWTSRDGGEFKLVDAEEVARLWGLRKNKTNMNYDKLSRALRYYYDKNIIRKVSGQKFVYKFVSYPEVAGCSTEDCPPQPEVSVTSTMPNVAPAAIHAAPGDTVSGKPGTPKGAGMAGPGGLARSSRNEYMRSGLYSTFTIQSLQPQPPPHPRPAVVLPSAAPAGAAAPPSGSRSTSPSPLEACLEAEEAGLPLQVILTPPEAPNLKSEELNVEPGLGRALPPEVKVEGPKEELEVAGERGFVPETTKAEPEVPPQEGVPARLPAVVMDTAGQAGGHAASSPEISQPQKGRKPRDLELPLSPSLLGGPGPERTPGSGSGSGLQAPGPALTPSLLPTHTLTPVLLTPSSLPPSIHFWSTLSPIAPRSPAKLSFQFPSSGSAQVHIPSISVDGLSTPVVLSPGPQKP
# Summary of the method: as §1
# GABPA = biological target: T3, GABPA (Homo sapiens, UniProt Q06546 1-454); conditions: protein: recombinant; tags: N-terminal GST; dsDNA, one strand shown
# T3 sequence: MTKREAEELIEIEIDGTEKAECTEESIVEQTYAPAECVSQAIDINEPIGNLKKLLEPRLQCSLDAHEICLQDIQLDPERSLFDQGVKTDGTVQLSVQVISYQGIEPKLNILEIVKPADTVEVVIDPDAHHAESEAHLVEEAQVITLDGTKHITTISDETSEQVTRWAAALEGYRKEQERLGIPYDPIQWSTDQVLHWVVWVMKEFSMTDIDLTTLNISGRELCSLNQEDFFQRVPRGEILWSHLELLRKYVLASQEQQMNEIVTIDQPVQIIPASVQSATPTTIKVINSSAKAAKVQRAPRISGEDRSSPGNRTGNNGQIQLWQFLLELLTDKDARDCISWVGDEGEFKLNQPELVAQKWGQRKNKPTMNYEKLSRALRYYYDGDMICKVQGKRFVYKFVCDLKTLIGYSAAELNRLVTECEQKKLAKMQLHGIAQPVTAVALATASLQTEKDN
# Summary of the method: as §1
# ERG = biological target: T4, ERG (Homo sapiens, UniProt P11308 1-479); conditions: protein: recombinant; tags: N-terminal GST; dsDNA, one strand shown
# T4 sequence: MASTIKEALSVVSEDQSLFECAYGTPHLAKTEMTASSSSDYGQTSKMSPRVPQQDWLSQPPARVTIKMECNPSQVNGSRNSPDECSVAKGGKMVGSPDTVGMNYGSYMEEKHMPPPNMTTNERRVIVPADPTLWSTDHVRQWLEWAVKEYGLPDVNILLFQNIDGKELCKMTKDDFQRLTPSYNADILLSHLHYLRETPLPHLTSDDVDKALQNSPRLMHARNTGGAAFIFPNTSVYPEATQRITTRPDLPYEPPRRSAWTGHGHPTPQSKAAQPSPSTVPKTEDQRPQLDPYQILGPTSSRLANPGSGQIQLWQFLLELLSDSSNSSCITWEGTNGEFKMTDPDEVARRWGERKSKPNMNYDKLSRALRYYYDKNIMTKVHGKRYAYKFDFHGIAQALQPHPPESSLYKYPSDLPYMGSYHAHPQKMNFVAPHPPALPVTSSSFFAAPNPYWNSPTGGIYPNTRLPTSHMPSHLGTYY
# Summary of the method: as §1
# ELF1 = ELF1 (Homo sapiens, UniProt P32519 1-619); conditions: protein: recombinant; tags: N-terminal GST; dsDNA, one strand shown
# Summary of the method: as §1
# EHF = biological target: T5, EHF (Homo sapiens, UniProt Q9NZC4 1-300); conditions: protein: recombinant; tags: N-terminal GST; dsDNA, one strand shown
# T5 sequence: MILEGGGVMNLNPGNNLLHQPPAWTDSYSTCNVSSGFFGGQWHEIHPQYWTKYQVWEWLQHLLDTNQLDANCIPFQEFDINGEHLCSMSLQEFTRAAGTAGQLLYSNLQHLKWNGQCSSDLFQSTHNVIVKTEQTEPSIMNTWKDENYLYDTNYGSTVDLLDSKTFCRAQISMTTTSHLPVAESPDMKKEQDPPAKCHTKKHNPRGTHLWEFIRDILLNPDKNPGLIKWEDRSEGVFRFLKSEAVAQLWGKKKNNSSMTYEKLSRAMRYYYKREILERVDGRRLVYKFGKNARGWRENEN
# Summary of the method: as §1
# SPI1 = SPI1 (Homo sapiens, UniProt P17947 1-270); conditions: protein: recombinant; tags: N-terminal GST; dsDNA, one strand shown
# Summary of the method: as §1
# SPIB = SPIB (Homo sapiens, UniProt Q01892 1-262); conditions: protein: recombinant; tags: N-terminal GST; dsDNA, one strand shown
# Summary of the method: as §1
# ELK3 = biological target: T6, ELK3 (Homo sapiens, UniProt P41970 1-407); conditions: protein: recombinant; tags: N-terminal GST; dsDNA, one strand shown
# T6 sequence: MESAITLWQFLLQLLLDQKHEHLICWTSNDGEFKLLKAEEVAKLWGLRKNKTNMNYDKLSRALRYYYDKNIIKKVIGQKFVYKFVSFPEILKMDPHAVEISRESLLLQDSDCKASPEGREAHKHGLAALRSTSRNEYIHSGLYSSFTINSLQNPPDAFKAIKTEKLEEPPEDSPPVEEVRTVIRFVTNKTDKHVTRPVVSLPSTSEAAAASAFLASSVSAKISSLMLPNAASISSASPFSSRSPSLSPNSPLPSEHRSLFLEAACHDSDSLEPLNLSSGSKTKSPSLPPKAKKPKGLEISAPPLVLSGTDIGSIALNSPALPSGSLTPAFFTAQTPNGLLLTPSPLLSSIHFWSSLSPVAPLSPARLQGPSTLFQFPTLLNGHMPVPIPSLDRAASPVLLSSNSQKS
# Summary of the method: as §1
# FEV = biological target: T7, FEV (Homo sapiens, UniProt Q99581 1-238); conditions: protein: recombinant; tags: N-terminal GST; dsDNA, one strand shown
# T7 sequence: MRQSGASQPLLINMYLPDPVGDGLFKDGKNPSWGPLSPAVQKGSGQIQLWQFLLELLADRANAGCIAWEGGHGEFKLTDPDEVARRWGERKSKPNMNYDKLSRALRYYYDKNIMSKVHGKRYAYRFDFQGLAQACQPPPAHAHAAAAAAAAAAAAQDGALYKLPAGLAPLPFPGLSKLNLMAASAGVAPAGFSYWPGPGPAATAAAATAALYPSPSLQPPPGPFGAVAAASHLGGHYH
# Summary of the method: as §1
# ETV5 = ETV5 (Homo sapiens, UniProt P41161 1-510); conditions: protein: recombinant; tags: N-terminal GST; dsDNA, one strand shown
# Summary of the method: as §1
# HSF1 = HSF1 (Homo sapiens, UniProt Q00613 1-529); conditions: protein: recombinant; tags: N-terminal GST; chain copies: 3; dsDNA, one strand shown
# Summary of the method: as §1
# SPIC = biological target: T8, SPIC (Homo sapiens, UniProt Q8N5J4 1-248); conditions: protein: recombinant; tags: N-terminal GST; dsDNA, one strand shown
# T8 sequence: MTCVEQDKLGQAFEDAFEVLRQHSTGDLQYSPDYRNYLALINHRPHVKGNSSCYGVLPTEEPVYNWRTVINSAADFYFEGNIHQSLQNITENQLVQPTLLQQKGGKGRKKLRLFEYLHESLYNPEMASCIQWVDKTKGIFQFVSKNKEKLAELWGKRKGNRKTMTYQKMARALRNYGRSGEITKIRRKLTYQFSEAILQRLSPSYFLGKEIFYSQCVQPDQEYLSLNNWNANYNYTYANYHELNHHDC
# Summary of the method: as §1
# ELF4 = ELF4 (Homo sapiens, UniProt Q99607 1-663); conditions: protein: recombinant; tags: N-terminal GST; dsDNA, one strand shown
# Summary of the method: as §1
# ELK4 = biological target: T9, ELK4 (Homo sapiens, UniProt P28324-2 1-405); conditions: protein: recombinant; tags: N-terminal GST; dsDNA, one strand shown
# T9 sequence: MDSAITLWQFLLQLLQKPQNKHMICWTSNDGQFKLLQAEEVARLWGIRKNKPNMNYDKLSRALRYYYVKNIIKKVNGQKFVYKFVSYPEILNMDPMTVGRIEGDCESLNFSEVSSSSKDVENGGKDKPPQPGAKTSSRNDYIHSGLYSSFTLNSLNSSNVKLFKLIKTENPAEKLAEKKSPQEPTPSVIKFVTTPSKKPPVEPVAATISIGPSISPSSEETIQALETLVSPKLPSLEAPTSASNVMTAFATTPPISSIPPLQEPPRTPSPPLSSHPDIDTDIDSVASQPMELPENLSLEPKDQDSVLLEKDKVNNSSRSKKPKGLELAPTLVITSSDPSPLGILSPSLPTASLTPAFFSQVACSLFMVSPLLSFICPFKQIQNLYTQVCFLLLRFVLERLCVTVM
# Summary of the method: as §1
# ETV2 = biological target: T10, ETV2 (Homo sapiens, UniProt O00321 1-342); conditions: protein: recombinant; tags: N-terminal GST; dsDNA, one strand shown
# T10 sequence: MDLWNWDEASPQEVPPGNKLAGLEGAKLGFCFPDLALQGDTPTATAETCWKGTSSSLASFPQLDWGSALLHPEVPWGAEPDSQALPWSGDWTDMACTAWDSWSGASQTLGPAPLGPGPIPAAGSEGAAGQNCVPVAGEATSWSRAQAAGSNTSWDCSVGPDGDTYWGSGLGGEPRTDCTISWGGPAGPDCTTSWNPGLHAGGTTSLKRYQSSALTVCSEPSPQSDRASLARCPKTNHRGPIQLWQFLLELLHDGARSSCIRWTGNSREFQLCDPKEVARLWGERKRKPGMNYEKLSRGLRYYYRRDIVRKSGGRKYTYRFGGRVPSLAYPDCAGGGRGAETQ
# Summary of the method: as §1
# ELF3 = biological target: T11, ELF3 (Homo sapiens, UniProt P78545 1-371); conditions: protein: recombinant; tags: N-terminal GST; dsDNA, one strand shown
# T11 sequence: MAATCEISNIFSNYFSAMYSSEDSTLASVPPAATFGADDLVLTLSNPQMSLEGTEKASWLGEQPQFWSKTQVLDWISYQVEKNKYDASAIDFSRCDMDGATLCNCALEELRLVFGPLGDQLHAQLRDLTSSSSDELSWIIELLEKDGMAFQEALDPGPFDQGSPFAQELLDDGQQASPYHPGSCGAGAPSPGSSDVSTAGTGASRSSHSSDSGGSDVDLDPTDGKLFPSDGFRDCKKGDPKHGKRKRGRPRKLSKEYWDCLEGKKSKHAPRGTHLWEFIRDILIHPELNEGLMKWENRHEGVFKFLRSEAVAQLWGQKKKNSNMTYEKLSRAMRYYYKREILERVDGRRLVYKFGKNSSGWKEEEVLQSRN
# Summary of the method: as §1
# CRX = CRX (Homo sapiens, UniProt O43186 1-299); conditions: protein: recombinant; tags: N-terminal GST; dsDNA, one strand shown
# Summary of the method: as §1
# ETV1 = ETV1 (Homo sapiens, UniProt P50549 1-477); conditions: protein: recombinant; tags: N-terminal GST; dsDNA, one strand shown
# Summary of the method: as §1
# Sequence of CRX (O43186 whole entry): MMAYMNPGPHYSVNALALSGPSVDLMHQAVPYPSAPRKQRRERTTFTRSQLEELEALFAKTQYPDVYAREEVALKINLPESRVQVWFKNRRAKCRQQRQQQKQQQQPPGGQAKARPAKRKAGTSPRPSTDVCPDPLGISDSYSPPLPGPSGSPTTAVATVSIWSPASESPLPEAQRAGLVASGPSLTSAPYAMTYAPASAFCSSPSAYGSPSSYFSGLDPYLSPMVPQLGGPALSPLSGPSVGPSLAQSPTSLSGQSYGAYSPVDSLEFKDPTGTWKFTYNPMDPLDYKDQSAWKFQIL
# Sequence of HSF1 (Q00613 whole entry): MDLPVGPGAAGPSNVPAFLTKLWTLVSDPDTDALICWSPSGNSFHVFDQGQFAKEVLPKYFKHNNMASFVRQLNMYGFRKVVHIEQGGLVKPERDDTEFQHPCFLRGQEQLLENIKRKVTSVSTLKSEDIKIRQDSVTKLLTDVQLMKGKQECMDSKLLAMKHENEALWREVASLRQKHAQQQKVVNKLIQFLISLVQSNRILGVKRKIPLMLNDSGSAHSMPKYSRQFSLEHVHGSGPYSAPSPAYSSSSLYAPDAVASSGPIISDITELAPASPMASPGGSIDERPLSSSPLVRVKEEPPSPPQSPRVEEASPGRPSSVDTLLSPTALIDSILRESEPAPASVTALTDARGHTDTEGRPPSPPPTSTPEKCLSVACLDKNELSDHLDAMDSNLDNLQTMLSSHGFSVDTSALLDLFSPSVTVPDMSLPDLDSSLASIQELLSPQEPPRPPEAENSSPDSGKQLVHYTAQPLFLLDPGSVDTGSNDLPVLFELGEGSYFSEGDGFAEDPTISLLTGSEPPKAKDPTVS
# Sequence of SPIB (Q01892 whole entry): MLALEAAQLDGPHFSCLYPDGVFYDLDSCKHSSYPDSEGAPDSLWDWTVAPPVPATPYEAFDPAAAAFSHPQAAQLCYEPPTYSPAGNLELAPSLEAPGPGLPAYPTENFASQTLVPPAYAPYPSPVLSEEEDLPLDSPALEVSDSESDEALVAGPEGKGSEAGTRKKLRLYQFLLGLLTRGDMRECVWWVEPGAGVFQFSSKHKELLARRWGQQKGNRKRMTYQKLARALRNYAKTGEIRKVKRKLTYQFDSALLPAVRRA
# Sequence of ELF1 (P32519 whole entry): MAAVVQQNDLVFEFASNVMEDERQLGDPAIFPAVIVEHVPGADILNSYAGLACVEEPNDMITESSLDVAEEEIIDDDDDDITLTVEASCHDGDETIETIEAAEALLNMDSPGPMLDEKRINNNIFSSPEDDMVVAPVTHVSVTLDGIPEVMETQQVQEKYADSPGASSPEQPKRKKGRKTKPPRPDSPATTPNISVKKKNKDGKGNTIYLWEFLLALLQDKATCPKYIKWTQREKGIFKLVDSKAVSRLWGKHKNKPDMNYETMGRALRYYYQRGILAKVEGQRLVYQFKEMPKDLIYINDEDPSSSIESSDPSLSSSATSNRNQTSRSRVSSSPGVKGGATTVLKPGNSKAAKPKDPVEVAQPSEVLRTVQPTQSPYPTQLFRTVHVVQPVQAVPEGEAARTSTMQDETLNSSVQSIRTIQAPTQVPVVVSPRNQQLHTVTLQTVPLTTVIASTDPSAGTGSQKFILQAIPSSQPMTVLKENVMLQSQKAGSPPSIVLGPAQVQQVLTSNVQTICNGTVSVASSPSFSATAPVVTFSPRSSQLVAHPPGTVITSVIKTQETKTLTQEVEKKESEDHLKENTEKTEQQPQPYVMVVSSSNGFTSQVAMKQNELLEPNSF
# Sequence of ELF4 (Q99607 whole entry): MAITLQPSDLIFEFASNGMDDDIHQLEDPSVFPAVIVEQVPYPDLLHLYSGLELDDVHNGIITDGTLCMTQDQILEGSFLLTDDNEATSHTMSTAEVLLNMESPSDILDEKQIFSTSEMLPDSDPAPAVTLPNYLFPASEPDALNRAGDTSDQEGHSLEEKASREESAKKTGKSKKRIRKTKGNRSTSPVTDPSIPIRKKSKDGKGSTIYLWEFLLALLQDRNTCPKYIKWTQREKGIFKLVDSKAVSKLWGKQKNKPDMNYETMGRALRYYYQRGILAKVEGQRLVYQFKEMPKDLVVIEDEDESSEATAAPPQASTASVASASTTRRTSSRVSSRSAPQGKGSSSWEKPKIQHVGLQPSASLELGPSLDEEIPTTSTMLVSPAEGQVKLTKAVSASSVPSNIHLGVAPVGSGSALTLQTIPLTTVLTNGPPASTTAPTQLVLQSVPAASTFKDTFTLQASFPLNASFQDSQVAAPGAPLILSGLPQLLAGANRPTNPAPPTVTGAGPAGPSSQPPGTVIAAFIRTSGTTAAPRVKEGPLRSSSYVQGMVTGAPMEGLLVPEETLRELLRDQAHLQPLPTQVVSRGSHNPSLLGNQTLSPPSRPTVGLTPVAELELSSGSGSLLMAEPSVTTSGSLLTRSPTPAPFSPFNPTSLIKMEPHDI
# Sequence of ETV1 (P50549 whole entry): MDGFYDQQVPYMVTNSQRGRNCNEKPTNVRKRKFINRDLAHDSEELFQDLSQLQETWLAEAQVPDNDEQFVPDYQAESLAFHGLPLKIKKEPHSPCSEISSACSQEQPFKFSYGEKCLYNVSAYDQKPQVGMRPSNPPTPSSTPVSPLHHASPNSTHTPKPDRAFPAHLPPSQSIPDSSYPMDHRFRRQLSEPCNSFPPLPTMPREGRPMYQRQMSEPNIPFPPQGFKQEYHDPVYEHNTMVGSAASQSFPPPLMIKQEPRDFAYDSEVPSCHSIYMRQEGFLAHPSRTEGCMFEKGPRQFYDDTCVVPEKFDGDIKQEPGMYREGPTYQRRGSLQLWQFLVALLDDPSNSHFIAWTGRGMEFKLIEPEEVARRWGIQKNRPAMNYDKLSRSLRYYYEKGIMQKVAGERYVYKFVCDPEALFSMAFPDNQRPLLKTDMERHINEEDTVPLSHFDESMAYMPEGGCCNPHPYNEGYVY
# Sequence of ETV5 (P41161 whole entry): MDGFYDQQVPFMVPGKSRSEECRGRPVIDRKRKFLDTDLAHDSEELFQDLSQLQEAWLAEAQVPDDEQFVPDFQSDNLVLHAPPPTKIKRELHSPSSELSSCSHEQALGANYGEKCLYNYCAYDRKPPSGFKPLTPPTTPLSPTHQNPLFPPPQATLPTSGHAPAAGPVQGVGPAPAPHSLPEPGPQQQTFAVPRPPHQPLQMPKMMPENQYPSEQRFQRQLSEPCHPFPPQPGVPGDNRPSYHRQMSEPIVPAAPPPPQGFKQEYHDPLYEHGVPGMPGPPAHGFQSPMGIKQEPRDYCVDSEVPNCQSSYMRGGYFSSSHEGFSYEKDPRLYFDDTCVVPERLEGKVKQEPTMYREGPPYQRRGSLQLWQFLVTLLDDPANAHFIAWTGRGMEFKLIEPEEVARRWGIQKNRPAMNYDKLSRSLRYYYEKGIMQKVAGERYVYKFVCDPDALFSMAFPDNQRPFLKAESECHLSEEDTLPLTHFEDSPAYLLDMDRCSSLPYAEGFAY
sequence,measurement,setting,value
CGCGCT,binding signal,FLI1,"1.25 fold enrichment (6-mer frequency, TF over GST control)"
same,binding signal,ELK1,"1.32 fold enrichment (6-mer frequency, TF over GST control)"
same,binding signal,GABPA,"1.13 fold enrichment (6-mer frequency, TF over GST control)"
same,binding signal,ERG,"1.13 fold enrichment (6-mer frequency, TF over GST control)"
same,binding signal,ELF1,"1.18 fold enrichment (6-mer frequency, TF over GST control)"
same,binding signal,EHF,"1.17 fold enrichment (6-mer frequency, TF over GST control)"
same,binding signal,SPI1,"1.1 fold enrichment (6-mer frequency, TF over GST control)"
same,binding signal,SPIB,"1.27 fold enrichment (6-mer frequency, TF over GST control)"
same,binding signal,ELK3,"1.21 fold enrichment (6-mer frequency, TF over GST control)"
same,binding signal,FEV,"1.11 fold enrichment (6-mer frequency, TF over GST control)"
same,binding signal,ETV5,"1.17 fold enrichment (6-mer frequency, TF over GST control)"
same,binding signal,HSF1,"1.11 fold enrichment (6-mer frequency, TF over GST control)"
same,binding signal,SPIC,"1.31 fold enrichment (6-mer frequency, TF over GST control)"
same,binding signal,ELF4,"1.2 fold enrichment (6-mer frequency, TF over GST control)"
same,binding signal,ELK4,"1.21 fold enrichment (6-mer frequency, TF over GST control)"
same,binding signal,ETV2,"1.11 fold enrichment (6-mer frequency, TF over GST control)"
same,binding signal,ELF3,"1.05 fold enrichment (6-mer frequency, TF over GST control)"
same,binding signal,CRX,"1.06 fold enrichment (6-mer frequency, TF over GST control)"
same,binding signal,ETV1,"1.15 fold enrichment (6-mer frequency, TF over GST control)"
